Screening data deposited in PubChem by Broad Institute.
This is one part of a sample in which hits are shown more often than they occur.
Tg IFNy HTS = T. gondii growth inhibition under IFN-gamma | Toxoplasma gondii growth in IFN-gamma-treated host cells; hits give low values | activity change, negative = inhibition, % (no concentration beside the values) | actives 3.8% (n = 69,000); in the data active = activity change below about -70%, passing the limit was not always enough;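 also: host cells are HeLa cells infected with Toxoplasma gondii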
Large screens that a line does not name were inactive; ! = repeats disagree.

CCCc1cc(CNC(=O)c2cc(-c3cccs3)no2)on1	none
CC(=O)ON(CC(=O)Nc1ccccc1C(=O)c1ccccc1)C(C)=O	Tg IFNy HTS -77
Cc1cc(C)c(S(=O)(=O)N2CCC3(CC2)NCCN=C3NCc2cc(F)cc(F)c2)cc1C	none
O=C(CC1Nc2c3ccccc3nc(=S)n2C1=O)N1CCN(c2ccccc2F)CC1 (stereo not drawn)	none
CN(Cc1ccccn1)C(=O)c1cc(-c2ccn[nH]2)n2ccccc12	none
Cc1ccc2[nH]c3c(c2c1)CCNC31C(=O)Nc2ccccc21 (stereo not drawn)	none
Cc1cccc(C)c1NC(=O)c1nnn(Cc2nc(-c3cccc(Cl)c3)oc2C)c1C	none
CC(C)CN1CC2CC(C(=O)NCC3CC3)C(C1)O2 (stereo not drawn)	none
C=CCOC[C@H]1CNC(=O)[C@H]2CCN(C(=O)N(C)C)CC[C@@H]12	none
CC(C)NC(=O)Nc1ccc2c(c1)C(=O)N([C@@H](C)CO)C[C@@H](C)[C@@H](CN(C)C(=O)C1CCCCC1)OCCCC[C@H](C)O2	none
COc1ccc(S(=O)(=O)Nc2ccc3c(c2)C(=O)N([C@@H](C)CO)C[C@H](C)[C@@H](CN(C)S(=O)(=O)c2ccc(Cl)cc2)OCCCC[C@@H](C)O3)cc1	Tg IFNy HTS -113
COc1ccc(S(=O)(=O)Nc2ccc3c(c2)C(=O)N([C@@H](C)CO)C[C@H](C)[C@H](CN(C)S(=O)(=O)c2ccc(Cl)cc2)OCCCC[C@@H](C)O3)cc1	Tg IFNy HTS -112
CCOc1ncnc2c1CCN(C(=O)c1cc(C)on1)CC2	none
COc1ccc(S(=O)(=O)N2CCC(C(=O)NCCc3csc(-c4ccccc4)n3)CC2)cc1	none
CC(=O)N1CCC2(CC1)OC(=O)C(C)=C2C(=O)NCC1CCCO1 (stereo not drawn)	none
Cc1nc(-n2cnnc2)ccc1-c1ccc2c(c1)OCO2	Tg IFNy HTS -97
Cc1ccccc1NC(=O)C(=O)NCCc1sc(-c2ccccc2)nc1C	none
O=C(N/C=C/c1ccsc1)Sc1cc(C(F)(F)F)cc(C(F)(F)F)c1	none
COc1cncc(-c2ccc(F)c(CO)c2)c1	none
Cc1oc(-c2ccc(NC(=O)c3cccc(C(F)(F)F)c3)cc2)nc1Cn1cccn1	none
OC1(C(F)(F)F)CC(c2cccs2)=NO1 (stereo not drawn)	none
O=C(NC(=O)c1csnn1)Nc1cc(C(F)(F)F)cc(C(F)(F)F)c1	Tg IFNy HTS -101
O=C1N(Cc2cccnc2)C(=O)C2(CCN(Cc3cc4ccccc4o3)CC2)N1CCc1ccccc1	Tg IFNy HTS -86
Cn1nnnc1SCCCNCc1ccc2c(c1)n(C)c(=O)n2C	none
COc1ccc(S(=O)(=O)Nc2ccc3c(c2)C(=O)N([C@@H](C)CO)C[C@@H](C)[C@@H](CN(C)C(=O)Nc2c(C)noc2C)OCCCC[C@H](C)O3)cc1	Tg IFNy HTS -78
C=C[C@@H]1C[C@]1(NC(=O)[C@@H]1C[C@@H](Oc2ncc(OC)c3ccc(Cl)cc23)CN1C(=O)[C@@H](NC(=O)OC(C)(C)C)C(C)(C)C)C(=O)NS(=O)(=O)C1CC1	Tg IFNy HTS -73.0
Nc1ccn([C@@H]2O[C@H](CO)[C@@H](O)[C@H]2O)c(=O)n1	none
Cc1nccn1CCN(C)c1nc(C(C)(C)C)nc2c1cnn2C	none
Nc1nc(Cl)nc2c1ncn2[C@@H]1O[C@H](CO)[C@@H](O)[C@@H]1F	Tg IFNy HTS -74
CN(C)C(=O)c1nc(-c2cn(-c3ccccn3)cn2)n2ccccc12	none
COC(=O)c1cc(OC)cc(C(=O)Nc2cnc3n2CCCC3)c1	none
O=C(NC1CCOCC1)c1ccc(-c2cc(-c3cn[nH]c3-c3ccccn3)ccn2)cc1	none
O=C(Nc1cc(C(F)(F)F)cc(C(F)(F)F)c1)c1csc(-c2ccc(Cl)cc2)c1	none
O=C(NC(=O)c1ccc(C(F)(F)F)cc1)NN1CCCCCC1	Tg IFNy HTS -77.0
Cc1ccc(-c2nc(Cn3nnc(-c4nc(-c5ccc(OC(C)C)cc5)no4)c3C)c(C)o2)cc1	none
CCC(C(=O)N1CCC(C)(C(=O)NCc2ccc(F)cc2F)CC1)c1ccccc1 (stereo not drawn)	none
COCC1CN(Cc2ccc(F)cc2)Cc2nn(CC3CC3)cc21 (stereo not drawn)	none
Cc1noc(C)c1C1CCCN1C(=O)c1scc2c1OCCO2 (stereo not drawn)	none
Cn1cccc1C(=O)N1Cc2nccn2CC(CN2CCCC2=O)C1 (stereo not drawn)	none
COc1ccc(-c2nnsc2C(=O)O)cc1	none
O=C(Nc1ccccc1)N1CCC2(CC1)Nc1ccccc1-n1cccc12	none
CCN1C[C@]23CN(C(=O)c4cnccn4)C[C@@H](C[C@H]2S1(=O)=O)O3	none
c1ccc2c(c1)Cc1cc(CN3CCn4cncc4C3)ccc1-2	none
CCOc1ccc(C2c3[nH]c4ccccc4c3CCN2C(=O)c2cc(OC)c(OC)c(OC)c2)cc1 (stereo not drawn)	none
Cc1ccc2cccc(N3C(=O)Nc4ccccc4N3O)c2n1	none
CCOC(=O)c1cnc(-c2ccccc2)nc1Nc1ccc(C)cc1	none
O=C(CC1SC(=Nc2ccccc2)NC1=O)Nc1ccccc1 (stereo not drawn)	none
CCN(CC)c1ncnc2c1CCN(CCN1CCCC1)CC2	none
CCC(=O)OCC(=O)[C@@]1(OC(=O)CC)[C@@H](C)C[C@H]2[C@@H]3CCC4=CC(=O)C=C[C@]4(C)[C@@]3(Cl)[C@@H](O)C[C@@]21C	Tg IFNy HTS -74.4!
Cc1ncsc1CN(Cc1ccccc1)C1CCNCC1	none
COc1cc(C[C@H]2C(=O)OC[C@@H]2Cc2ccc(OC)c(OC)c2)ccc1O	none
COCC1CN(Cc2nccs2)Cc2cn(C)nc21 (stereo not drawn)	none
COc1cccc(CCNC(=O)CCN2CCCCO2)c1	none
CCC(Cn1cnc(-c2ccccc2)c1-c1cnn(CC)c1)N1CCN(C)CC1 (stereo not drawn)	none
COc1ccc(CNC(=O)Cn2ncc3c(N4CCN(C)CC4)ncnc32)cc1	none
Fc1ccc(CN(Cc2ccncc2)Cc2cccc3c2OCO3)cc1	Tg IFNy HTS -82
Cn1ncc2c3ccccc3n(CC(=O)N3CCN(c4ncccn4)CC3)c2c1=O	none
Cc1oc(-c2ccc(NC(=O)c3ccccc3C(F)(F)F)cc2)nc1Cn1cccn1	none
Cc1cc(OC(C(=O)O)c2ccccc2)c2c(C)c(Cc3ccccc3)c(=O)oc2c1 (stereo not drawn)	none
COc1c2ccoc2cc2oc(=O)ccc12	Tg IFNy HTS -87!
CN1C(=O)CCc2cc(NC(=O)c3cccs3)ccc21	none
O=C(/C=C/c1cccc(S(=O)(=O)Nc2ccccc2)c1)NO	Tg IFNy HTS -71
CCC(=O)O[C@@]1(C(=O)CCl)[C@@H](C)C[C@H]2[C@@H]3C[C@H](F)C4=CC(=O)C=C[C@]4(C)[C@]3(F)[C@H](O)C[C@@]21C	none
O=C(Nc1cccc(F)c1)c1c(O)c2cccnc2n(-c2ccccc2)c1=O	none
Cc1nc([C@@H]2C[C@@H]3CN(Cc4ccc(C)s4)C[C@@H]3O2)n[nH]1	none
CCOc1ccc(S(=O)(=O)N2CCc3nc(-c4ccccc4)sc3C2)cc1	none
Cc1oc(-c2ccccc2)nc1Cn1nnc(-c2nc(-c3ccc(OC(C)C)cc3)no2)c1C	Tg IFNy HTS -80
CC(=O)Nc1ccc(Cl)c(C(=O)NCCOc2ccccc2)c1	none
COc1cncc(C(=O)Nc2ccc(Cl)cc2)c1	none
O=C(NCCc1csc(-c2ccccc2)n1)[C@H]1CSCN1C(=O)c1ccc(F)cc1	none
CC(C)(C)c1ccc(-c2nc3ccccc3[nH]2)cc1	Tg IFNy HTS -86.9
Cc1oc(-c2cccc(Cl)c2)nc1CN1CCN(C(=O)Nc2ccccc2)CC1	none
Cc1ccc(C(=O)NCCc2csc(-c3ccc(F)cc3)n2)cc1	none
CCc1noc(CC)c1C(=O)Nc1nc(-c2ccc(OC)c(OC)c2)cs1	Tg IFNy HTS -82
CCOc1ccccc1NC(=O)NCC(c1cccnc1)c1cn(C)c2ccccc12 (stereo not drawn)	none
Cc1cccc(NC(=O)CN2C(=O)CCc3cc(Br)ccc32)c1	none
c1ccc(CNc2ncnc3ccccc23)cc1	none
COc1ccc(-n2c(=O)c(C(=O)Nc3ccccc3Cl)c(O)c3cccnc32)cc1	none
Cc1nc2[nH]nc(C)n2c(=O)c1CC(=O)Nc1ncc(Cc2ccccc2F)s1	none
CCc1ccc(-c2noc(-c3c(O)c4cccc(Cl)c4[nH]c3=O)n2)cc1	none
Cc1nc(-c2ccccc2)sc1CCNC(=O)C(=O)Nc1ccc(Cl)cc1	none
CC(=O)OCC(=O)[C@H]1CC[C@H]2[C@@H]3CCC4=CC(=O)CC[C@]4(C)[C@H]3CC[C@]12C	Tg IFNy HTS -82!
O=C(Cn1ncc2c(N3CCCCC3)ncnc21)N1CCN(c2ccccn2)CC1	none
COc1ccc(-c2nc(NCCCN3CCN(C)CC3)c3ccccc3n2)cc1	none
CC(C)c1cc(N2CCOC(C(F)(F)F)C2)nc(C(F)(F)F)n1 (stereo not drawn)	Tg IFNy HTS -81
O=C(O/N=C1/CCCc2occc21)c1ccccc1	none
O=C(CSc1nnc(CN2CCOCC2)n1-c1ccccc1)c1ccc2c(c1)CCCC2	none
COCc1cncc2c1CCN(C(=O)c1ccc[nH]1)C2	none
